The results in this text go back to ChEMBL document CHEMBL1857833, “Screening and optimization of specific chemical series against human African Trypanosomiasis (HAT)”.

Among all 4,400 compounds or so, about 390 (8.9%) showed an effect of 50% or more. Shown is part of a subset that was picked to be rich in strong results.

The test deals with Trypanosoma brucei. In words: DNDI: Inhibition of Human African Trypanosomiasis, SBRI 427, in vitro at 2 ug.mL-1. Format: functional.
As to `Cc1ccc(/C(=N/O)N2c3ccccc3CCC2C)c(Oc2ccc3oc4ccccc4c3c2)n1` (configuration not stated), the “% inhibition” value is -9%. On to `CC1CC(C)CN(/C(=N\O)c2ccnc(Oc3ccc(F)c(F)c3)c2)C1` (configuration not stated), for which the “% inhibition” value amounted to 5%. As for `CC(C)c1nccn1Cc1coc(-c2ccc(Cl)cc2Cl)n1`, the “% inhibition” value is listed as -20%. Consider `CN(/C(=N\O)c1cccnc1OCc1ccccc1F)c1ccccc1`, for which the “% inhibition” value is 98%. The value for `CSc1ccc(Oc2nc(C)ccc2/C(=N/O)NCc2ccccc2C)cc1` was 7%.

In the case of `N#CCCN(Cc1coc(-c2ccc(Cl)cc2Cl)n1)C1CCCCC1`, the “% inhibition” value is 3%.

As to `COc1cccc(-c2nc(CN3CCOCC3)co2)c1`, the “% inhibition” value was found to be 35%. Take `Cc1ccc(/C(=N/O)NCC2CCCO2)c(Oc2cc(Cl)ccc2Cl)n1` (configuration not stated): the “% inhibition” value amounted to 85%. Take `CCOc1ccccc1-c1nc(CN2CCN(C(c3ccccc3)c3ccccc3)CC2)co1`: the “% inhibition” value was 5%.

`Cc1cc(C)cc(Oc2ccc(/C(=N/O)N3CCCCC3)cn2)c1`: the “% inhibition” value is recorded as 6%.

For `O/N=C(/c1ccc(Oc2cccc3cccnc23)nc1)N1CCN(c2ccccc2)CC1`, the “% inhibition” value is reported as -27%. As for `Clc1ccc(-c2nc(CNCCN3CCCC3)co2)c(Cl)c1`, the “% inhibition” value was -4%.

For `CCCN(Cc1coc(-c2cccs2)n1)CC1CC1`, the “% inhibition” value turned out to be 0%.

Turning to `COc1ccc(Oc2nc(C)ccc2/C(=N/O)NC2CCC2)cc1`, the “% inhibition” value is on record as -19%. As to `COc1ccc(CCN(C)Cc2coc(-c3ccc(F)cc3)n2)cc1OC`, the “% inhibition” value came out at -7%. The value for `Brc1ccccc1-c1nc(CNC2CCCCCCCCCCC2)co1` was 59%. On to `Brc1ccccc1-c1nc(CNCc2ccccc2)co1`, for which the “% inhibition” value was 11%. The value for `COc1cccc(Oc2ccc(/C(=N/O)NCc3cccs3)cn2)c1` was 2%; that for `Brc1ccc(-c2nc(CN3CCCC3)co2)cc1` was 1%; that for `COc1ccc(Oc2ncccc2/C(=N/O)n2ccnc2C)cc1` was -2%. The same measure for `CN(Cc1coc(-c2ccc(C(F)(F)F)cc2)n1)c1ccccc1`: 1%; for `Cc1cc(Oc2nc(C)ccc2/C(N)=N/O)cc(C(C)C)c1`: 55%; for `CCC1CCCCN1Cc1coc(-c2cccc3ccccc23)n1` (configuration not stated): 84%. On to `CSCCN/C(=N\O)c1cccnc1OCC(C)C`, for which the “% inhibition” value is reported as -5%. Take `COc1cc(-c2nc(CN3CCN(c4cc(C)nc5ccccc45)CC3)co2)cc(OC)c1OC`: the “% inhibition” value is given as 10%.

For the compound `CC1CC(C)CN(/C(=N\O)c2ccc(Oc3cccc4cccnc34)nc2)C1` (configuration not stated), the “% inhibition” value was -24%.

As for `CCc1ccc(Oc2ccc(/C(=N/O)NCc3c(F)cccc3F)cn2)cc1`, the “% inhibition” value is on record as 22%. Take `COc1ccc(Oc2cc(/C(=N/O)NCc3cc(F)cc(F)c3)ccn2)cc1`: the “% inhibition” value was determined as 5%.

For `Cc1cccc(Oc2ncccc2/C(=N/O)N(C)C2CCCCC2)c1C`, the “% inhibition” value is listed as -1%. In the case of `CCC(CC)N/C(=N\O)c1ccnc(Oc2ccc(OC)cc2)c1`, the “% inhibition” value came out at 97%.

`Cc1ccc(-c2nc(CN3CCN(C(=O)C4CCCO4)CC3)co2)cc1` (configuration not stated): the “% inhibition” value is listed as 21%.

Consider `Cc1ccc2cccc(Oc3cc(/C(N)=N/O)ccn3)c2n1`, for which the “% inhibition” value is on record as 7%.

As a reminder, the % inhibition is the change of the read-out against control, counted positive when it falls.
